# Test results published in PubChem BioAssay (NCATS).
# Records with an inconclusive call do not appear. A call without a number means that no potency is given here. Active and inactive are the calls of the source. Unless noted, calls follow the shape of the dose curve; as a rule, active = well fitted curve in the direction sought with a large enough effect; inconclusive = small, poorly fitted or top-dose-only effect, or another doubt; inactive = no such curve, though single readings can be large; an effect the other way counts as inactive or inconclusive.
# Columns and labels:
# [1] = target: ATP-dependent 6-phosphofructokinase (Trypanosoma brucei brucei) (UniProt O15648); assay: qHTS Assay to Find Inhibitors of T. brucei phosphofructokinase: hit validation (AID 492961);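 also: luminescence reports ADP formed as PFK phosphorylates fructose-6-phosphate with ATP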
# Summary of the method: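 Inhibition of parasite PFK is measured as reduced ADP formation, quantified via luciferase after ATP depletion. Assay used 0.1 mM ATP, 0.5 mM F6P, 1.25 nM enzyme, 45 min incubation.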
# [2] = target: Ubiquitin carboxyl-terminal hydrolase 1 (Homo sapiens) (UniProt O94782); assay: Inhibitors of USP1/UAF1: Pilot qHTS (AID 504865);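 also: rhodamine fluorescence freed from ubiquitin-rhodamine substrate followed over time; top concentration of the series differs between compounds; nearly all actives have a fitted effect of over 35% in size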
# Summary of the method: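 Enzyme-free wells gave the negative control, while test wells held 1nM USP1/UAF1 preincubated with compound for 15 min at room temperature. Ub-Rho at 150nM final started the reaction, and fluorescence at 480/540 nm was recorded kinetically.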
# [3] = target: Luciferin 4-monooxygenase (Photinus pyralis) (UniProt P08659); assay: Biochemical firefly luciferase enzyme assay for NPC (AID 624030);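 also: purified P. pyralis luciferase at 10 nM with luciferin and ATP substrate; nearly all actives have a fitted effect of over 70% in size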
# Summary of the method: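 Purified P. pyralis luciferase at 10 nM in 50 mM Tris Acetate (final), luminescence read within 5 minutes of enzyme addition to compounds. Activity normalised to PTC124 versus DMSO; concentration-response curves classed by r2, magnitude and activity.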
# [4] = S16 Schwann cell PMP22 intronic element firefly luciferase assay (AID 624032); also: nearly all actives have a fitted effect of over 30% in size
# Summary of the method: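 Rat S16 Schwann cells stably carrying firefly luciferase driven by a PMP22 intronic element, in 10% FBS, treated 24 h at 37 C. ONE-Glo luminescence normalized to PTC124 control and DMSO (0%); curves classed by r2, magnitude and activity.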
# [5] = S16 Schwann cell PMP22 intronic element beta-lactamase assay (AID 624044; calls by dose curve; also: nearly all actives have a fitted effect of over 15% in size)
# Summary of the method: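 Rat S16 Schwann cells with beta-Lac driven by a PMP22 intronic element, compound-treated 24 h at 37 °C. LiveBLAzer FRET B/G read: 460 nm normalized to potassium clavulanate vs DMSO; 535 nm FRET as viability; concentration-effect curves classified.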
# [6] = target: Furin (Homo sapiens) (UniProt P09958); assay: Furin counterscreen qHTS for Zika virus inhibitors (AID 1347149);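 also: purified recombinant full-length human furin enzyme at 5 nM; fluorescence gain from furin cutting a BOC-RVRR-AMC peptide substrate over 15 min; top concentration of the series differs between compounds; nearly all actives have a fitted effect of over 70% in size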
# Summary of the method: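 Fluorogenic cleavage of BOC-RVRR-AMC (2 microM final, Km ~15 µM) was monitored (ex 340, em 450 nm) at 37C after 15 min RT preincubation of 5 nM furin with compounds in HEPES pH 7.0 buffer with CaCl2 and Triton X-100. Percent inhibition was fitted to a 4-parameter Hill curve.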
# [7] = Vero cells viability qHTS for Zika virus inhibitors (AID 1347167)
# Summary of the method: (§1)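 Cells seeded at 2.5 x 10^5 cells/mL in DMEM with 4% FBS and attached overnight at 37 degrees C, then exposed to compound for 24 to 48 hours. Viability read as ATP content by CellTiter Glo luminescence.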
# [8] = HepG2 cells viability qHTS for Zika virus inhibitors (AID 1347168)
# Summary of the method: as §1
# [9] = Tertiary RLuc qRT-PCR qHTS assay for Zika virus inhibitors (AID 1347169); also: potency is read from the fitted curve at half-maximal effect; nearly all actives have a fitted effect of over 55% in size
# Summary of the method: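 Inhibition of ZIKV-RLuc replication in Vero cells, read as Renilla luminescence 1-1.5 hrs after live-cell substrate addition, following 48-72 hrs infection at MOI 1-2 in presence of compound.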
# [10] = Primary qHTS for inhibitors of SARS-S pseudo-typed particle cell entry (AID 1479145; calls by dose curve; also: nearly all actives have a fitted effect of over 45% in size)
# [11] = Primary qHTS for inhibitors of MERS-S pseudo-typed particle cell entry (AID 1479149; calls by dose curve; also: nearly all actives have a fitted effect of over 60% in size)
# [12] = Primary qHTS to identify inhibitors of SARS-CoV-2 cell entry (AID 1645846; calls by dose curve; also: nearly all actives have a fitted effect of over 45% in size); conditions: activity change, negative = inhibition: at 57.1 µM (top of the series) unless noted
# Summary of the method: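 Using luciferase-reporting pseudoviruses carrying Wuhan-Hu-1 spike, the screen tracks entry into stably ACE2-expressing cells over 48 hr. Activity is expressed relative to spike particles versus particles lacking any fusion protein.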
# [13] = target: Glutathione peroxidase 1 (Homo sapiens) (UniProt P07203); assay: Primary qHTS Assay for Inhibitors of Recombinant Selenoprotein Glutathione Peroxidase 1 (GPX1) (AID 1845191); also: nearly all actives have a fitted effect of over 65% in size
# Summary of the method: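 GR-coupled assay: compounds preincubated 30 min at room temperature with GPX1, then reaction started with CHP; final 10 nM GPX1, 1 mM GSH, 0.5 mM CHP, 0.5 mM NADPH, 100 nM GR, 0.01% BSA, pH 7.5 Tris buffer. NADPH fluorescence (340/450 nm) read at 0 and 15 min.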
# [14] = target: Phospholipid hydroperoxide glutathione peroxidase GPX4 (Homo sapiens) (UniProt P36969); assay: Primary qHTS Assay for Inhibitors of Recombinant Selenoprotein Glutathione Peroxidase 4 (GPX4) (AID 1845192); also: nearly all actives have a fitted effect of over 65% in size
# Summary of the method: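 GR-coupled assay: recombinant GPX4 preincubated 30 min with compound at room temperature; final 200 nM GPX4, 1 mM GSH, 0.5 mM cumene hydroperoxide, 0.5 mM NADPH, 100 nM GR, 0.01% BSA, pH 7.5 Tris. NADPH fluorescence (340/450 nm) read at 0 and 15 min.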
# [15] = system: 3D7; assay: qHTS profiling for inhibitors of Plasmodium falciparum proliferation (AID 504749); also: nearly all actives have a fitted effect of over 60% in size; conditions: P. falciparum in erythrocytes, SYBR Green DNA, 72 h; series mostly up to 28.7 µM
# Summary of the method: (§2)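 P. falciparum-infected erythrocytes (0.3% parasitemia, 2.5% hematocrit) incubated with compound 72 h at 37 C, 5% CO2. Parasite DNA detected by SYBR Green after lysis, overnight at room temperature; normalised to 0.29 uM artemisinin and DMSO.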
# [16] = system: AA1029; assay: as above; conditions: P. falciparum in erythrocytes, SYBR Green DNA, 72 h; series mostly up to 28.7 µM
# Summary of the method: as §2
# [17] = system: AS120; assay: as above; conditions: P. falciparum in erythrocytes, SYBR Green DNA, 72 h; series mostly up to 28.7 µM
# Summary of the method: as §2
# [18] = system: ATS189; assay: as above; conditions: P. falciparum in erythrocytes, SYBR Green DNA, 72 h; series mostly up to 28.7 µM
# Summary of the method: as §2
# [19] = system: ATS95; assay: as above; conditions: P. falciparum in erythrocytes, SYBR Green DNA, 72 h; series mostly up to 28.7 µM
# Summary of the method: as §2
# [20] = system: C2A; assay: as above; conditions: P. falciparum in erythrocytes, SYBR Green DNA, 72 h; series mostly up to 28.7 µM
# Summary of the method: as §2
# [21] = system: CP185; assay: as above; conditions: P. falciparum in erythrocytes, SYBR Green DNA, 72 h; series mostly up to 28.7 µM
# Summary of the method: as §2
# [22] = system: CP191; assay: as above; conditions: P. falciparum in erythrocytes, SYBR Green DNA, 72 h; series mostly up to 28.7 µM
# Summary of the method: as §2
# [23] = system: CP192; assay: as above; conditions: P. falciparum in erythrocytes, SYBR Green DNA, 72 h; series mostly up to 28.7 µM
# Summary of the method: as §2
# [24] = system: CP194; assay: as above; conditions: P. falciparum in erythrocytes, SYBR Green DNA, 72 h; series mostly up to 28.7 µM
# Summary of the method: as §2
# [25] = system: CP201; assay: as above; conditions: P. falciparum in erythrocytes, SYBR Green DNA, 72 h; series mostly up to 28.7 µM
# Summary of the method: as §2
# [26] = system: CP203; assay: as above; conditions: P. falciparum in erythrocytes, SYBR Green DNA, 72 h; series mostly up to 28.7 µM
# Summary of the method: as §2
# [27] = system: CP211; assay: as above; conditions: P. falciparum in erythrocytes, SYBR Green DNA, 72 h; series mostly up to 28.7 µM
# Summary of the method: as §2
# [28] = system: CP215; assay: as above; conditions: P. falciparum in erythrocytes, SYBR Green DNA, 72 h; series mostly up to 28.7 µM
# Summary of the method: as §2
# [29] = system: CP217; assay: as above; conditions: P. falciparum in erythrocytes, SYBR Green DNA, 72 h; series mostly up to 28.7 µM
# Summary of the method: as §2
# [30] = system: CP237; assay: as above; conditions: P. falciparum in erythrocytes, SYBR Green DNA, 72 h; series mostly up to 28.7 µM
# Summary of the method: as §2
# [31] = system: CP238; assay: as above; conditions: P. falciparum in erythrocytes, SYBR Green DNA, 72 h; series mostly up to 28.7 µM
# Summary of the method: as §2
# [32] = system: CP247; assay: as above; conditions: P. falciparum in erythrocytes, SYBR Green DNA, 72 h; series mostly up to 28.7 µM
# Summary of the method: as §2
# Luciferin 4-monooxygenase (Photinus pyralis), sequence (P08659 whole entry, looked up): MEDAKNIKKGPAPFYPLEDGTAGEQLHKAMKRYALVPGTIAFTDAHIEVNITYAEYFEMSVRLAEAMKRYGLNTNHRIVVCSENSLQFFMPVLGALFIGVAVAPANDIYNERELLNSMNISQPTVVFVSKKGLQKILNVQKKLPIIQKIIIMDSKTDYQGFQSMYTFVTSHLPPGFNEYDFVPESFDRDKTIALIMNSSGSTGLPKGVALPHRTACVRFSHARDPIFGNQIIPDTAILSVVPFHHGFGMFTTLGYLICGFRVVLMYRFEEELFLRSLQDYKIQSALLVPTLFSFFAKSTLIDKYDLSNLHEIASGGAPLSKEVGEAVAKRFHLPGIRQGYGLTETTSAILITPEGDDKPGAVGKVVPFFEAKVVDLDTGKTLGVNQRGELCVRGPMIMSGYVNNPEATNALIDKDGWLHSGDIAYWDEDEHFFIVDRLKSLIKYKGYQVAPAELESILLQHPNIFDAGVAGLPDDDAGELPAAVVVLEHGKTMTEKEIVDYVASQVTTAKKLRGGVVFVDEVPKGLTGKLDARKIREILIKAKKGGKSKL
# Glutathione peroxidase 1 (Homo sapiens), sequence (P07203 whole entry, looked up): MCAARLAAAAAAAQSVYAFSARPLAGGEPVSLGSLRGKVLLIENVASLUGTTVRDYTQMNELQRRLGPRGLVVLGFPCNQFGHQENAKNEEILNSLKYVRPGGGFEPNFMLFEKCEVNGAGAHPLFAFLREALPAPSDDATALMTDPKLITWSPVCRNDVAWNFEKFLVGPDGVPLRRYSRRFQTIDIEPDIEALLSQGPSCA
# Ubiquitin carboxyl-terminal hydrolase 1 (Homo sapiens), sequence (O94782 whole entry, looked up): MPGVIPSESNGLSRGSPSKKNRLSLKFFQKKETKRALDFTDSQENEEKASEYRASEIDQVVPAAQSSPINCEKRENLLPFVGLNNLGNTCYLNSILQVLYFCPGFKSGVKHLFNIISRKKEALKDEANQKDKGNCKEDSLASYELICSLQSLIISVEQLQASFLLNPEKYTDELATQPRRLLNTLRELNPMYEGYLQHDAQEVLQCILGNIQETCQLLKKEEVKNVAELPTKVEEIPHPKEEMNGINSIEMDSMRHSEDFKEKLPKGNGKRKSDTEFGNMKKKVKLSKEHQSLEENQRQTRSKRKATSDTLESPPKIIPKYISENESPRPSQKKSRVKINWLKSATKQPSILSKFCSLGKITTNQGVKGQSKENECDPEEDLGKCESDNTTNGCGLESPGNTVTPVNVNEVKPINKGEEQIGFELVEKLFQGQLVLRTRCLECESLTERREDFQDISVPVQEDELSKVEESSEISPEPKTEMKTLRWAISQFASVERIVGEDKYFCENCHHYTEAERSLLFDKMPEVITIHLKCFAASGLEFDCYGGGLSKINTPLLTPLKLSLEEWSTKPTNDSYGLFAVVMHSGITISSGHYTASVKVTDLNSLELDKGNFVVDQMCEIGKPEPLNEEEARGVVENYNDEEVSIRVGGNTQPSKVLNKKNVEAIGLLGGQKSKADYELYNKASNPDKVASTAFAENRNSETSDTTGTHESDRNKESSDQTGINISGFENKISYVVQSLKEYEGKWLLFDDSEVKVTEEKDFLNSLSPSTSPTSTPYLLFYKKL
# Furin (Homo sapiens), sequence (P09958 whole entry, looked up): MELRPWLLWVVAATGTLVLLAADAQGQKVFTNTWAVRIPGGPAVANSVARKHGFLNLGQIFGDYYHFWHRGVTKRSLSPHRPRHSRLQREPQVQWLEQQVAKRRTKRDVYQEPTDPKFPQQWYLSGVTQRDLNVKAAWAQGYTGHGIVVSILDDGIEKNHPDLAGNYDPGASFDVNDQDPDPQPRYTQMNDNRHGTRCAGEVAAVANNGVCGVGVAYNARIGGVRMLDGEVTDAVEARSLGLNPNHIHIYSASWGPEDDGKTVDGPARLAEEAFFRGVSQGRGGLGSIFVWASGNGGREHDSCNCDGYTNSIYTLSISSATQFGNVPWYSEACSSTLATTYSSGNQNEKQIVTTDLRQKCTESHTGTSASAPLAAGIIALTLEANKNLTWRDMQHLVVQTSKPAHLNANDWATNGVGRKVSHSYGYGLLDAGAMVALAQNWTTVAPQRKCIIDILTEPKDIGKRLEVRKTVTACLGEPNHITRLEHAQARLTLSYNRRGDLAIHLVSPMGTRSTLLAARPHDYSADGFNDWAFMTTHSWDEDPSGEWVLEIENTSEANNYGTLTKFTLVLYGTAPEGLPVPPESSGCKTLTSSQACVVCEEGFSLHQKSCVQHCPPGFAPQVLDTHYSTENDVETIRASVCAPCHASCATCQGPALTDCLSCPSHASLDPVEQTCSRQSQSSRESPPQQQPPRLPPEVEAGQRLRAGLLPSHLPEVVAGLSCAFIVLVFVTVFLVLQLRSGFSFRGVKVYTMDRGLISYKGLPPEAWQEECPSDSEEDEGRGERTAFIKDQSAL
# ATP-dependent 6-phosphofructokinase (Trypanosoma brucei brucei), sequence (O15648 whole entry, looked up): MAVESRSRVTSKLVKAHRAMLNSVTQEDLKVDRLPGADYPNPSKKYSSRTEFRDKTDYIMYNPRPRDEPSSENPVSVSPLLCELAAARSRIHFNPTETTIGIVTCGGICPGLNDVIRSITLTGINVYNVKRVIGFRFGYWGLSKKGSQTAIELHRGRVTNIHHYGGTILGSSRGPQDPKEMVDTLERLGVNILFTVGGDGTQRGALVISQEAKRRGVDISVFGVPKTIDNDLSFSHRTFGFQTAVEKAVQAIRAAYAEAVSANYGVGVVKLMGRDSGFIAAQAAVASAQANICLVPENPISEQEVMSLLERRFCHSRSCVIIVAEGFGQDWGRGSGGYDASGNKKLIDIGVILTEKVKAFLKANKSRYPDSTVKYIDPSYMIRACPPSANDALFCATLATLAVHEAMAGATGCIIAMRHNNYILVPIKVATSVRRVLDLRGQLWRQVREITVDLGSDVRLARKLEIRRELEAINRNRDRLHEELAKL
# Phospholipid hydroperoxide glutathione peroxidase GPX4 (Homo sapiens), sequence (P36969 whole entry, looked up): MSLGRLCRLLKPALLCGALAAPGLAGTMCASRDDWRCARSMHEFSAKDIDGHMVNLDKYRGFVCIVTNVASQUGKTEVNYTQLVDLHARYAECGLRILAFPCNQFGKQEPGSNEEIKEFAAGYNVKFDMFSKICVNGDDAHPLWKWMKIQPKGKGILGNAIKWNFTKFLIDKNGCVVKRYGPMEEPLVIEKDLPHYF
smiles,measurement,setting,value
CO[C@H]1[C@@H](O)CC(OC2[C@@H](O)CC(OC3[C@@H](O)C[C@H](OC4CC[C@@]5(C)C(CCC6C5CC(O)[C@]5(C)[C@H](C7=CC(=O)OC7)CCC65O)C4)O[C@@H]3C)O[C@@H]2C)O[C@@H]1C (some centres not stated),Potency,[1],inactive
same,Potency,[2],inactive
same,Potency,[3],inactive
same,Potency,[4],inactive
same,Potency,[5],inactive
same,Potency,[6],inactive
same,Potency,[7],inactive
same,Potency,[8],inactive
same,Potency,[9],240 nM (active)
same,Potency,[10],inactive
same,Potency,[11],inactive
same,"activity change, negative = inhibition",[12],-97.7% [at 114 µM]
same,Potency,[13],inactive
same,Potency,[14],inactive
same,Potency,[15],inactive
same,Potency,[16],inactive
same,Potency,[17],inactive
same,Potency,[18],inactive
same,Potency,[19],inactive
same,Potency,[20],inactive
same,Potency,[21],inactive
same,Potency,[22],inactive
same,Potency,[23],inactive
same,Potency,[24],inactive
same,Potency,[25],inactive
same,Potency,[26],inactive
same,Potency,[27],inactive
same,Potency,[28],inactive
same,Potency,[29],inactive
same,Potency,[30],inactive
same,Potency,[31],inactive
same,Potency,[32],inactive
